PubChem BioAssay AID1159580 (chemical genetic matrix, 2015)
Values joined by “and” are separate entries in the source; they are usually repeats but may differ in a detail not shown here. Equal entries are not always repeated. Screen size: about 5,500 compounds; about 2,000 (36%) were called active. Another 18% or so got no clear call; they are omitted. The list shows a part of the results. A number with no mark means an inactive call. Cut-off read from the data, not from the text of the source: active = normalized growth mostly below about 0.91 (no sharp cut-off); inconclusive = no clear call, values can overlap the other calls; inactive = mostly above about 0.92.

Assay: chemical genetic growth profiling, strain panel (AID 1159580);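 note: tested at 20 µM; growth read once vehicle control cultures reached saturation at 30 °C; 1 = growth at the plate median or of vehicle wells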
Conditions: growth OD

Compound: CC(COc1ccccc1)N(CCCl)Cc1ccccc1 (stereo unspecified)
- normalized growth (S. cerevisiae deletion strains, locus YJR075W, strain HOC1, stronger effect = lower value): 1.02
- normalized growth (S. cerevisiae deletion strains, locus YKL009W, strain mrt4, stronger effect = lower value): 1.04
- normalized growth (S. cerevisiae deletion strains, locus YKL068W, stronger effect = lower value): 1.02
- normalized growth (S. cerevisiae deletion strains, locus YKL085W, strain MDH1 (second series), stronger effect = lower value): 1.01
- normalized growth (S. cerevisiae deletion strains, locus YKL085W, strain MDH1, stronger effect = lower value): 1.01
- normalized growth (S. cerevisiae deletion strains, locus YKL160W, strain elf1, stronger effect = lower value): 0.931
- normalized growth (S. cerevisiae deletion strains, locus YKL190W, strain CNB1, stronger effect = lower value): 1.01
- normalized growth (S. cerevisiae deletion strains, locus YKR001C, strain vps1, stronger effect = lower value): 0.996
- normalized growth (S. cerevisiae deletion strains, locus YKR026C, strain gcn3, stronger effect = lower value): 0.985
- normalized growth (S. cerevisiae deletion strains, locus YKR091W, strain srl3, stronger effect = lower value): 0.978
- normalized growth (S. cerevisiae deletion strains, locus YLL001W, strain dnm1, stronger effect = lower value): 1.03
- normalized growth (S. cerevisiae deletion strains, locus YLL026W, stronger effect = lower value): 0.976
- normalized growth (S. cerevisiae deletion strains, locus YLL041C, strain sdh2, stronger effect = lower value): 0.979
- normalized growth (S. cerevisiae deletion strains, locus YLR027C, strain aat2, stronger effect = lower value): 0.924 (active)
- normalized growth (S. cerevisiae deletion strains, locus YLR039C, strain RIC1, stronger effect = lower value): 0.939
- normalized growth (S. cerevisiae deletion strains, locus YLR058C, strain SHM2, stronger effect = lower value): 1.01
- normalized growth (S. cerevisiae deletion strains, locus YLR102C, strain apc9, stronger effect = lower value): 1.01
- normalized growth (S. cerevisiae deletion strains, locus YLR113W, strain HOG1, stronger effect = lower value): 0.977
- normalized growth (S. cerevisiae deletion strains, locus YLR221C, strain rsa3, stronger effect = lower value): 0.995
- normalized growth (S. cerevisiae deletion strains, locus YLR258W, strain gsy2, stronger effect = lower value): 0.95
- normalized growth (S. cerevisiae deletion strains, locus YLR262C, strain YPT6 (second series), stronger effect = lower value): 0.897
- normalized growth (S. cerevisiae deletion strains, locus YLR262C, strain YPT6, stronger effect = lower value): 0.977
- normalized growth (S. cerevisiae deletion strains, locus YLR268W, strain sec22, stronger effect = lower value): 1.04
- normalized growth (S. cerevisiae deletion strains, locus YLR320W, strain mms22, stronger effect = lower value): 0.985
- normalized growth (S. cerevisiae deletion strains, locus YLR330W, strain CHS5, stronger effect = lower value): 1.01
- normalized growth (S. cerevisiae deletion strains, locus YLR342W, strain FKS1 (second series), stronger effect = lower value): 0.974
- normalized growth (S. cerevisiae deletion strains, locus YLR342W, strain FKS1, stronger effect = lower value): 0.989
- normalized growth (S. cerevisiae deletion strains, locus YLR357W, strain rsc2, stronger effect = lower value): 0.969
- normalized growth (S. cerevisiae deletion strains, locus YLR370C, strain arc18, stronger effect = lower value): 0.963
- normalized growth (S. cerevisiae deletion strains, locus YLR371W, strain rom2, stronger effect = lower value): 1.02
- normalized growth (S. cerevisiae deletion strains, locus YLR384C, strain iki3, stronger effect = lower value): 0.999
- normalized growth (S. cerevisiae deletion strains, locus YLR418C, strain cdc73, stronger effect = lower value): 0.97
- normalized growth (S. cerevisiae deletion strains, locus YML016C, strain PPZ1, stronger effect = lower value): 1
- normalized growth (S. cerevisiae deletion strains, locus YML032C, strain rad52, stronger effect = lower value): 1.02
- normalized growth (S. cerevisiae deletion strains, locus YML120C, strain ndi1, stronger effect = lower value): 1.01
- normalized growth (S. cerevisiae deletion strains, locus YML124C, strain tub3, stronger effect = lower value): 1.01
- normalized growth (S. cerevisiae deletion strains, locus YMR058W, strain fet3, stronger effect = lower value): 0.95
- normalized growth (S. cerevisiae deletion strains, locus YMR078C, strain ctf18, stronger effect = lower value): 1.02
- normalized growth (S. cerevisiae deletion strains, locus YMR125W, strain sto1, stronger effect = lower value): 0.987
- normalized growth (S. cerevisiae deletion strains, locus YMR129W, stronger effect = lower value): 0.959
- normalized growth (S. cerevisiae deletion strains, locus YMR205C, strain PFK2, stronger effect = lower value): 0.969
- normalized growth (S. cerevisiae deletion strains, locus YMR223W, strain ubp8, stronger effect = lower value): 0.99
- normalized growth (S. cerevisiae deletion strains, locus YMR231W, strain pep5, stronger effect = lower value): 0.996
- normalized growth (S. cerevisiae deletion strains, locus YMR263W, strain SAP30, stronger effect = lower value): 1.01 and 0.995
- normalized growth (S. cerevisiae deletion strains, locus YMR307W, strain GAS1, stronger effect = lower value): 1.01 and 1
- normalized growth (S. cerevisiae deletion strains, locus YNL067W, strain RPL9B, stronger effect = lower value): 1.03
- normalized growth (S. cerevisiae deletion strains, locus YNL071W, strain lat1, stronger effect = lower value): 0.918 (active)
- normalized growth (S. cerevisiae deletion strains, locus YNL128W, strain TEP1, stronger effect = lower value): 1.01
- normalized growth (S. cerevisiae deletion strains, locus YNL153C, strain GIM3, stronger effect = lower value): 1.02
- normalized growth (S. cerevisiae deletion strains, locus YNL175C, strain NOP13, stronger effect = lower value): 0.996
- normalized growth (S. cerevisiae deletion strains, locus YNL183C, strain NPR1, stronger effect = lower value): 0.919
- normalized growth (S. cerevisiae deletion strains, locus YNL197C, strain WHI3, stronger effect = lower value): 1.01
- normalized growth (S. cerevisiae deletion strains, locus YNL209W, strain ssb2, stronger effect = lower value): 0.953
- normalized growth (S. cerevisiae deletion strains, locus YNL224C, strain SQS1, stronger effect = lower value): 0.984
- normalized growth (S. cerevisiae deletion strains, locus YNL233W, strain BNI4, stronger effect = lower value): 1.01
- normalized growth (S. cerevisiae deletion strains, locus YNL248C, strain rpa49, stronger effect = lower value): 0.894
- normalized growth (S. cerevisiae deletion strains, locus YNL250W, strain rad50, stronger effect = lower value): 1
- normalized growth (S. cerevisiae deletion strains, locus YNL271C, strain bni1, stronger effect = lower value): 1.01
- normalized growth (S. cerevisiae deletion strains, locus YNL298W, strain CLA4, stronger effect = lower value): 1
- normalized growth (S. cerevisiae deletion strains, locus YNL307C, strain MCK1, stronger effect = lower value): 1
- normalized growth (S. cerevisiae deletion strains, locus YNL322C, strain KRE1 (second series), stronger effect = lower value): 0.923
- normalized growth (S. cerevisiae deletion strains, locus YNL322C, strain KRE1, stronger effect = lower value): 1.01
- normalized growth (S. cerevisiae deletion strains, locus YNR049C, strain mso1, stronger effect = lower value): 0.975
- normalized growth (S. cerevisiae deletion strains, locus YNR052C, strain pop2, stronger effect = lower value): 1.01
- normalized growth (S. cerevisiae deletion strains, locus YOL006C, strain TOP1, stronger effect = lower value): 1.07
- normalized growth (S. cerevisiae deletion strains, locus YOL012C, strain htz1): 0.857
- normalized growth (S. cerevisiae deletion strains, locus YOL147C, strain pex11, stronger effect = lower value): 1.01
- normalized growth (S. cerevisiae deletion strains, locus YOR001W, strain rrp6, stronger effect = lower value): 0.996
- normalized growth (S. cerevisiae deletion strains, locus YOR061W, strain CKA2, stronger effect = lower value): 1.01
- normalized growth (S. cerevisiae deletion strains, locus YOR069W, strain VPS5, stronger effect = lower value): 1.01
- normalized growth (S. cerevisiae deletion strains, locus YOR070C, strain gyp1, stronger effect = lower value): 0.979
- normalized growth (S. cerevisiae deletion strains, locus YOR080W, strain dia2, stronger effect = lower value): 0.995
- normalized growth (S. cerevisiae deletion strains, locus YOR083W, strain WHI5 (second series), stronger effect = lower value): 0.987
- normalized growth (S. cerevisiae deletion strains, locus YOR083W, strain WHI5, stronger effect = lower value): 0.9
- normalized growth (S. cerevisiae deletion strains, locus YOR106W, strain vam3, stronger effect = lower value): 0.89
- normalized growth (S. cerevisiae deletion strains, locus YOR136W, strain idh2, stronger effect = lower value): 1
- normalized growth (S. cerevisiae deletion strains, locus YOR144C, strain elg1, stronger effect = lower value): 1.02
- normalized growth (S. cerevisiae deletion strains, locus YOR184W, strain ser1, stronger effect = lower value): 0.954
- normalized growth (S. cerevisiae deletion strains, locus YOR231W, strain MKK1, stronger effect = lower value): 0.99
- normalized growth (S. cerevisiae deletion strains, locus YOR265W, strain rbl2, stronger effect = lower value): 0.997
- normalized growth (S. cerevisiae deletion strains, locus YOR270C, strain vph1, stronger effect = lower value): 0.838
- normalized growth (S. cerevisiae deletion strains, locus YOR290C, strain snf2, stronger effect = lower value): 0.898
- normalized growth (S. cerevisiae deletion strains, locus YOR316C, strain cot1, stronger effect = lower value): 1.02
- normalized growth (S. cerevisiae deletion strains, locus YPL051W, strain arl3, stronger effect = lower value): 0.916
- normalized growth (S. cerevisiae deletion strains, locus YPL055C, strain LGE1, stronger effect = lower value): 1
- normalized growth (S. cerevisiae deletion strains, locus YPL078C, strain atp4, stronger effect = lower value): 0.926
- normalized growth (S. cerevisiae deletion strains, locus YPL106C, strain sse1, stronger effect = lower value): 0.949
- normalized growth (S. cerevisiae deletion strains, locus YPL240C, strain hsp82, stronger effect = lower value): 0.991
- normalized growth (S. cerevisiae deletion strains, locus YPL241C, strain CIN2, stronger effect = lower value): 1
- normalized growth (S. cerevisiae deletion strains, locus YPL256C, strain CLN2, stronger effect = lower value): 0.981
- normalized growth (S. cerevisiae deletion strains, locus YPR119W, strain clb2, stronger effect = lower value): 1.02
- normalized growth (S. cerevisiae deletion strains, locus YPR141C, strain kar3, stronger effect = lower value): 1.01
- normalized growth (S. cerevisiae deletion strains, locus YPR163C, strain tif3, stronger effect = lower value): 1.02
- normalized growth (S. cerevisiae deletion strains, locus YPR167C, strain met16, stronger effect = lower value): 1.02
- normalized growth (S. cerevisiae deletion strains, strain wtn01, stronger effect = lower value): 1.03
- normalized growth (S. cerevisiae strains, strain wild type, stronger effect = lower value): 1
